# Among all 190,000 compounds or so, about 4,000 (2.1%) were called active. This is one part of a sample in which actives are shown more often than they occur. Rule as the data show it: active = inhibition above about 58%; inactive = the rest, inconclusive results apart; tested in S. cerevisiae.
# Assay: growth inhibition of WT strain, primary screen, mitochondrial fusion inhibitor project, WT and mutant strains, chemical genetic (AID 1362)
# Settings: mitochondrial fusion phenotypic screen, at 10 µM
# [1] = WT strain, growth inhibition, stronger effect = higher value
Structure (SMILES),inhibition [1],inhibition (mutant strain inhibition) [%]
CCn1nccc1C(=O)Nc1ccc(S(=O)(=O)NC23CC4CC(CC(C4)C2)C3)cc1,64% (active),-11.7
CCc1cc(CNC(=O)CC2C(=O)NCCN2CC2CCCCC2)on1 (configuration not stated),8.17% (inactive),-2.22
Cc1ccc(-c2csc(NC(=O)c3cccs3)n2)cc1,22.4% (inactive),16.9
COc1ccc(CN2CCNC(=O)C2CC(=O)N(C)Cc2ccccn2)cc1OC (configuration not stated),-6.3% (inactive),-4.12
Cc1c(Cl)cccc1NC(=S)N(Cc1ccccc1)Cc1cccnc1,32.8% (inactive),35.6
C=CCNC(=S)NNC(=O)COc1c(Cl)cc(Cl)cc1Cl,67.1% (active),29.7
CSc1ccccc1NC(=O)CN(C)CC(=O)Nc1cccc(Br)c1,21.6% (inactive),-2.69
C=CCNc1ncnc2ccc(Br)cc12,6.92% (inactive),5.26
CC(c1ccco1)N(C(=O)c1ccc(S(=O)(=O)N2CCCCC2)cc1)c1ccccn1 (configuration not stated),4.63% (inactive),-4.51
CCC(C)c1ccc(NC(=S)NCc2ccccn2)cc1 (configuration not stated),71% (active),62.6
CCn1nc(C)cc1C(=O)N1CCCC(C(=O)c2cccc(OC)c2)C1 (configuration not stated),-20.3% (inactive),1.68
COc1ccc(N2CCN(CCNC(=O)CCN3C(=O)COc4ccccc43)CC2)cc1,-0.99% (inactive),42.7
CN1CCN(CCNC(=O)Nc2ccc([N+](=O)[O-])cc2)CC1,22.2% (inactive),0.87
CC(C)NC(=S)NN=C1CCCCCCCCCCC1,69.5% (active),53.1
Clc1cccc(-c2nc(NCC3CCCO3)c3ccccc3n2)c1 (configuration not stated),74.2% (active),68.9
Cc1ccc(C(NC(=O)N2CCCC2)C(Cl)(Cl)Cl)cc1F (configuration not stated),10.1% (inactive),18.2
O=C(Nc1ccccc1)Nc1nc2ccccc2s1,-5.57% (inactive),-20.5
C/C(=C\C(=O)c1cccnc1)Nc1ccc(C)c(C)c1,21.1% (inactive),23
CCS(=O)(=O)Nc1cccc(-c2cc(-c3ccccc3)c3cc(C)ccc3n2)c1,69.3% (active),-17.6
C=CCn1c(SCc2nnc(-c3ccccc3)o2)nnc1C(O)c1ccccc1 (configuration not stated),-11.7% (inactive),-5.65
O=C(Nc1ccccc1Cl)c1ccc2nsnc2c1,-2.83% (inactive),-10.8
O=C(Nc1ccccc1Cl)/C(Cl)=C(\Cl)S(=O)c1ccccc1 (configuration not stated),95.8% (active),92.8

Structure (SMILES),inhibition [1],inhibition (mutant strain inhibition) [%]
Cc1cc(=O)oc(C)c1C(=O)NCCN(C)Cc1ccccc1,-0.58% (inactive),11.8
Cc1ccc(C2CCN(C(=S)Nc3cccc(Cl)c3)C2)cc1 (configuration not stated),74.3% (active),55
COc1ccc2c(c1)CCc1c(C(=O)Nc3c(C)n(C)n(-c4ccccc4)c3=O)noc1-2,-9.3% (inactive),-13
CSC1=N/C(=C\c2ccc3c(c2)OCO3)C(=O)S1,6.07% (inactive),-0.28
Cc1ccc2[nH]c(=O)c(CN(CC3COCCO3)C(=O)Nc3ccccc3C)cc2c1 (configuration not stated),-8.31% (inactive),8.92
Cc1ccc(OCC(=O)N/N=C/c2ccncc2)cc1,-0.91% (inactive),-0.34
CCc1ccccc1NC(=O)/C(=C/c1ccccc1)c1ccccc1,64.8% (active),9.35
Cc1nn(CCOc2ccc(Br)cc2)c(C)c1[N+](=O)[O-],3.38% (inactive),-3.33
O=[N+]([O-])c1ccccc1NCc1ccc(Cl)cc1,21.2% (inactive),13.9
CN(C)c1ccc(C=NCCc2ccc(S(N)(=O)=O)cc2)cc1,-3.5% (inactive),-12.7
CSCc1cc(N(C)C)nc(SCc2ccc(Cl)cc2Cl)n1,59.7% (active),52.5
O=C(c1ccc(-c2ccccc2)cc1)C1CCCN(C(=O)c2cncs2)C1 (configuration not stated),-57.9% (inactive),9.01
CN(C)CCOc1ccc(Cl)cc1C(C)(C)C,27.8% (inactive),4.52
CCCC(=O)Nc1nnc(-c2ccccc2)o1,-6.78% (inactive),13.2
CC1Cc2ccccc2N1C(=O)CSc1nnc(C2CC2)n1C (configuration not stated),-5.06% (inactive),2.15
Cc1ccc(C(=O)N2CCN(S(=O)(=O)N3CCOCC3)CC2)cc1,8.87% (inactive),9.09
O=S(=O)(c1ccc2c(c1)OCCO2)N1CCc2ccccc21,-3.01% (inactive),-8.75
COc1cc(/C=C/C(=O)OCC(=O)NC(=O)NCc2ccccc2)ccc1OCC#N,6.54% (inactive),3.13
CCOC(=O)N1CCN(C(=S)Nc2ccc(C)cc2C)CC1,7.78% (inactive),3.64
CC1(C)CCCC2=C1CC1C(=O)N(c3ccccc3)C(=O)C1C2 (configuration not stated),6.4% (inactive),-1.63
CCC(=O)c1ccc(OCC(O)Cn2nc(C)c(C(C)=O)c2C)cc1 (configuration not stated),-6.24% (inactive),-0.7
COCCNC(=S)Nc1cc(S(=O)(=O)N2CCOCC2)ccc1N1CCCCC1,22% (inactive),22.7

Structure (SMILES),inhibition [1],inhibition (mutant strain inhibition) [%]
COc1cccc(N(Cc2nnc3n2CCCCC3)C(=O)Nc2ccccc2F)c1,9.35% (inactive),6.31
COC(=O)c1ccc(NC(=O)c2ccccc2NS(=O)(=O)c2ccccc2)cc1,6.94% (inactive),15.7
Cc1ccc(Cl)cc1NC(=O)C1CCN(S(C)(=O)=O)CC1,-9.34% (inactive),-12.3
COc1ccc(CS(=O)/C(Cl)=C(/Cl)C(=O)Nc2ccc(OC)nc2)cc1 (configuration not stated),80% (inactive),83.5
S=C(NCCc1ccccc1)NCc1ccccc1Cl,62% (active),35.9
CCn1c(SCc2ccc(C)cc2)nnc1-c1nn(-c2ccccc2)ccc1=O,4.19% (inactive),-13.4
Cc1ccc(NC(=S)N(CCN2CCCCC2)Cc2ccco2)cc1C,8.12% (inactive),24.1
O=C(c1ccc(Cl)c([N+](=O)[O-])c1)N1CCN(c2ccccc2)CC1,65.8% (inactive),70.4
O=C1COc2ccc(C(=O)COC(=O)C3CC(O)CN3S(=O)(=O)c3ccc(Cl)cc3)cc2N1 (configuration not stated),7.83% (inactive),0.3
Fc1ccc(Cn2nnnc2C(c2cccs2)N2CCCCCC2)cc1 (configuration not stated),62.9% (active),11.4
CCOc1ccc(-c2n[nH]c(C)c2-c2ccccn2)c(O)c1,-20.5% (inactive),3.26
COc1ccc(NS(=O)(=O)c2ccc(O)c(C(=O)OCC(=O)NC3CCCCC3)c2)cc1,-15% (inactive),17.3
COc1cccc(NC(=O)COC(=O)CCOc2ccccc2OC)c1,-0.47% (inactive),-4.38
Cc1ccc(Nc2ccc(C(N)=O)cc2[N+](=O)[O-])cc1,2.16% (inactive),-8.75
Cc1c(C(=O)N2CCOCC2)[nH]c2ccc(OCc3ccccc3)cc12,14.8% (inactive),11.7
CCn1cc(C(=O)NCCCN2CCCCCC2)c(=O)c2cc(S(=O)(=O)N3CCc4ccccc4C3)ccc21,4.36% (inactive),-2.13
O=C(CCCNS(=O)(=O)c1cccc2nsnc12)NCCN1CCN(c2ccccc2F)CC1,-5.33% (inactive),6.35
CCOc1c(Cl)cc(/C=N/O)cc1OC,-6.94% (inactive),-20.7
COc1ccc(OC)c(C(=O)CSc2nnc(-c3cccs3)o2)c1,-7.87% (inactive),-26.6
COCCCNC(=S)N(Cc1ccccc1)Cc1ccc(F)cc1,31.2% (inactive),41.6
CC(=O)N(CCCN(C)C)c1nc2ccc(C)cc2s1,-12.7% (inactive),-0.04
O=C(CN1CCCCCC1)NCCN1C(=O)S/C(=C\c2ccccc2Cl)C1=O,2.91% (inactive),-4.16

Structure (SMILES),inhibition [1],inhibition (mutant strain inhibition) [%]
COc1ccc(NC(=O)c2ccccc2CC[N+](=O)[O-])cc1,1.85% (inactive),1.42
COC(=O)Cc1nc2ccccc2[nH]1,16.6% (inactive),14
O=C(Nc1nnc(-c2ccccc2)o1)c1cc(-c2cccs2)nc2ccccc12,70.4% (active),64.4
Cc1nn(CC(=O)NCc2ccccn2)c(C)c1[N+](=O)[O-],-4.5% (inactive),4.36
COC(=O)Cc1ccc(NC(=S)NCc2ccco2)cc1,6.76% (inactive),3.2
CN1CCN(S(=O)(=O)c2cccc(C(=O)N3CCc4ccccc43)c2)CC1,-3.09% (inactive),-6.02
COc1ccc(N(C(=O)c2cccnc2)S(=O)(=O)c2ccc3c(c2)n(C)c(=O)n3C)cc1,-46.4% (inactive),-32.1
Cc1[nH]n(-c2cccc(Cl)c2)c(=O)c1-c1ccc(Cl)cc1,81.8% (active),74.9
CCCCCCCCn1c2c(c(=N)c3c1CCC3)CCCC2,80.6% (active),77.5
COc1ccc(C2CC(c3cccs3)=NN2C(=O)CSc2nncs2)cc1OC (configuration not stated),-1.36% (inactive),-8.65
O=C(Nc1ccc(F)cc1)N1CCCC(c2nc3c(nnn3Cc3ccccc3Cl)c(=O)[nH]2)C1 (configuration not stated),-0.5% (inactive),17.4
NC(=O)c1ccc(NC(=O)COC(=O)c2c3c(nc4ccccc24)/C(=C\c2ccc4c(c2)OCO4)CCC3)cc1,62.3% (active),-2.13
Cc1noc(COc2ccccc2OCC(O)CNC(C)(C)C)n1 (configuration not stated),-1.99% (inactive),-4.87
O=C(COC(=O)c1ccco1)NCc1ccc(Cl)cc1,2.75% (inactive),-1.13
Cc1ccc(OCC(=O)Nc2ccc(S(=O)(=O)Nc3ccccn3)cc2)cc1,-2.17% (inactive),-9.5
CC(Sc1nc2ccccc2c(=O)n1Cc1ccco1)C(=O)c1ccccc1 (configuration not stated),69.4% (active),31.3
Oc1ccc(N2CCN(C(=S)NCc3ccccc3)CC2)cc1,-2.43% (inactive),0.26
Cc1ccc(-n2[nH]c(C)c(/C=N/N3C(=O)c4cccc5cccc(c45)C3=O)c2=O)cc1,13.3% (inactive),13
CCOC(=O)c1c(C2CC2)csc1NC(=O)CSCc1c(C)noc1C,-0.08% (inactive),6.46
Cn1nnnc1-c1cc(Cl)cc(Cl)c1,0.51% (inactive),21.3
